Compound activity: PubChem, several laboratories
UHRF1 binding – human UHRF1 methylated DNA binding inhibitors | Q96T88 | UHRF1 binding to methylated oligo, TR-FRET | inhibition, % at 4.4 µM | actives 0.75% (n = 370,000) | AID 687016; in the data active = inhibition above about 21%;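 also: UHRF1 SRA domain binding a hemimethylated CpG hairpin DNA probe; 0% = median of test compound wells and 100% = reference inhibitor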
Target sequence (Q96T88 whole entry, looked up, the tested form may be a part): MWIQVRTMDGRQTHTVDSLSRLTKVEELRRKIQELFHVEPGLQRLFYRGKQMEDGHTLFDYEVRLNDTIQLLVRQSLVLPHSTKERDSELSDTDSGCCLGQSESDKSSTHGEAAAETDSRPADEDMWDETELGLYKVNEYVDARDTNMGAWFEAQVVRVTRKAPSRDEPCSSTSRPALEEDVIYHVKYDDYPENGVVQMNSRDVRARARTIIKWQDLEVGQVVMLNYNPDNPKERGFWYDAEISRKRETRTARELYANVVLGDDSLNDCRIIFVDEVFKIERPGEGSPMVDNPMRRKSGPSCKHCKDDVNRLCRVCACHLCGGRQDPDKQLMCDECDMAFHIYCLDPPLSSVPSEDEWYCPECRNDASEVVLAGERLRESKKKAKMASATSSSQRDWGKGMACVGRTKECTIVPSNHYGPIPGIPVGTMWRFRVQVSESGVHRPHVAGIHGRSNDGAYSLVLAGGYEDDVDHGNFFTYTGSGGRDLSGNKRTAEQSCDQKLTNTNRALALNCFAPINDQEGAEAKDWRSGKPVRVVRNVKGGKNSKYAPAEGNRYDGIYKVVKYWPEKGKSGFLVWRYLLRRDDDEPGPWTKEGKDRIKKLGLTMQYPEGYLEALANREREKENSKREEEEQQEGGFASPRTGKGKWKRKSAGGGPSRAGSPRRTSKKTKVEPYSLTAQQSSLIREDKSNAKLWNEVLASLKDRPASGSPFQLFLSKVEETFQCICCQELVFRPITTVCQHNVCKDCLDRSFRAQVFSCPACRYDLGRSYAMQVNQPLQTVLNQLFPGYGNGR
PRMT1 inh – inhibitors of human PRMT1; Q99873; recombinant PRMT1, activity-based probe fluorescence polarization; inhibition, % at 2.79 µM; actives 1.3% (n = 370,000);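 active = inhibition above about 21% made by adding two undisclosed values, limit read from the data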
MBD2 inh – inhibitors of human MBD2 binding to methylated oligonucleotide. Q9UBB5. TR-FRET. inhibition, % at 4.4 µM. actives 0.31% (n = 370,000); in the data active = inhibition above about 13%
M18AAP inhibitor – blocks P. falciparum M18 aspartyl aminopeptidase; recombinant PfM18AAP, H-Glu-NHMec fluorogenic cleavage; inhibition, % at 7.35 µM; actives 1.2% (n = 290,000);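 active = inhibition above the campaign mean inhibition over all tested compounds plus 3 SD, cut at about 28% in these data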;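 also: 0% = plate median of test compound wells and 100% = 2 mM ZnCl2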
PfG6PD inh – PfG6PD (Plasmodium falciparum) enzyme inhibition; PfGluPho enzyme, NADPH resazurin-diaphorase fluorescence; actives 0.78% (n = 350,000); inhibition, % at 20 µM;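 active = inhibition reaching at least a set limit at 20 µM in the primary screen, cut at about 59% in these data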;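 also: 0% = DMSO wells with substrate and 100% = DMSO wells lacking glucose-6-phosphate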
PRMT1 confirm – confirmation of human PRMT1 inhibitors. shares compounds with PRMT1 inh. recombinant His-PRMT1, activity-based probe fluorescence polarization. inhibition, % at 2.79 µM. actives 42% (n = 3,300). AID 687036;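 active = mean inhibition across replicates above the hit cutoff derived for the earlier primary screen, cut at about 22% in these data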
* hit, by the source's call; x = no result shown. Most compounds without a hit are left out; they make up all but 3.3% or so of the library.

SMILES | UHRF1 binding | PRMT1 inh | MBD2 inh | M18AAP inhibitor | PfG6PD inh | PRMT1 confirm
Clc1cccc(Cc2c(-c3ccco3)nc3ccc(Br)cn23)c1 | 4.6 | 34.2* | 2.6 | x | x | 13.4
COC(=O)[C@]12C[C@H](CC(=O)NCc3cccs3)C(=O)N(Cc3cccc4ccccc34)C1=C[C@H](COCc1ccccc1)O[C@@H]2C | 1.2 | 1.5 | 0.6 | x | x | x
Cc1c(-c2ccc(F)cc2)nc(N)c(C#N)c1-c1cccnc1 | -1.0 | 1.6 | 1.7 | 1.3 | -12.7 | x
Cc1cnc(NC(=O)Cc2ccc(S(=O)(=O)N3CCOCC3)s2)s1 | 3.5 | 38.3* | 3.9 | x | -1.9 | 11.6
Cc1ccc(Nc2ccccc2)cc1 | 1.3 | 3.7 | 0.0 | -9.4 | -2.7 | x
COc1ccc(N2C(=O)CS(=O)C(c3ccccc3)C2=O)cc1 (stereo not drawn) | -2.0 | 95.0* | -3.1 | -102.1 | 19.2 | 97.2*
NC(=O)c1ncn([C@@H]2O[C@H](C(=O)N[C@H](Cc3ccccc3)C(=O)N3CCN(c4ccc(Cl)cn4)CC3)[C@@H](O)[C@H]2O)n1 | -2.8 | 11.2 | 3.4 | x | x | x
Cc1c(Cl)cccc1NC(=O)CSC(N)=O | 2.4 | 31.0* | -0.4 | 1.0 | 11.4 | 96.2*
COc1ccc(C(=O)CSc2nnc(-c3ccco3)c(-c3ccco3)n2)cc1 | 3.0 | 27.1* | 2.6 | 18.7 | 45.5 | 74.4*
CCOC(=O)[C@]12CCC=C1N(Cc1ccco1)C(=O)[C@H](CC(=O)NCc1ccc(C)o1)C2 | -1.8 | 11.3 | 5.6 | x | x | x
COc1ccc(CSc2nnc(SCC(=O)Nc3ccc(S(N)(=O)=O)cc3)s2)cc1 | 4.2 | 2.1 | 2.2 | x | x | x
N#Cc1c(NC(=O)CSc2nc(N)cc(=O)[nH]2)sc2c1CCCCCC2 | 12.4 | -0.7 | -2.2 | -1.1 | -16.6 | x
CCOC(=O)CN1NC2(CCCCC2)NC1=S | 2.4 | 10.6 | 1.1 | 12.3 | 20.8 | x
Cc1ccc(-c2cc(C(=O)NN=Cc3cc(Br)ccc3O)[nH]n2)cc1C | 1.2 | -0.5 | 3.2 | x | x | x
CC12C=CC(C)(C3C(=O)NC(=O)C31)C1C3C(=O)NC(=O)C3C12 (stereo not drawn) | 2.5 | -0.1 | 1.2 | x | x | x
CCn1c2ccccc2c2cc(NC(=O)CSc3nnc(-c4ccccc4)n3Cc3ccco3)ccc21 | 0.2 | 80.3* | -2.8 | x | x | 65.5*
N=C1/C(=C\c2coc3ccccc3c2=O)C(=O)N=C2SC=CN12 | -12.6 | 36.4* | -6.1 | 6.8 | 6.1 | 31.6*
c1csc(-c2nc3ccccc3s2)c1 | 0.6 | 32.7* | -0.6 | 12.0 | 20.9 | 34.3*
Cc1ccc(N2C(=O)CS(=O)C(c3ccccc3)C2=O)cc1C (stereo not drawn) | -4.1 | 90.4* | 3.1 | -57.0 | 38.9 | 89.9*
COc1ccc(CCN2C(=O)CC(NNC(=O)c3ccccc3Br)C2=O)cc1 (stereo not drawn) | -1.4 | -1.9 | 1.0 | -9.3 | -10.7 | x
CCCNc1c(NS(=O)(=O)c2ccc(C3CCCCC3)cc2)c(=O)oc2ccccc12 | x | x | x | 1.9 | 3.9 | x
O=C(O)Cn1cc(C(=S)N2CCCCC2)c2ccccc21 | -0.5 | 24.9* | 3.1 | 16.9 | 21.7 | 5.3
COc1ccc(N2C(=O)CC(Sc3nnc(-c4ccccc4F)n3C)C2=O)cc1 (stereo not drawn) | -1.1 | 35.7* | -0.3 | -21.6 | 0.1 | 48.3*
COc1ccccc1Cc1c(-c2ccc(C)cc2)nc2ccc(C)cn12 | 14.3 | -5.6 | 3.0 | x | x | x
COc1ccc(C(=O)NC(=O)CSc2nc3nc(C)cc(C)n3n2)cc1 | -2.1 | 27.2* | -1.3 | x | 18.0 | 2.1
SMILES | UHRF1 binding | PRMT1 inh | MBD2 inh | M18AAP inhibitor | PfG6PD inh | PRMT1 confirm
COc1cc(O)c(C=NN2C(=O)CSC2=S)c(OC)c1 | -11.5 | 26.6* | -0.8 | x | 28.8 | 32.4*
NC(=O)C1CCN(C2CC(=O)NC2=O)CC1 (stereo not drawn) | 5.4 | 64.3* | 8.4 | 3.8 | -13.5 | -2.1
O=c1c(-c2cccc3ccccc23)[n+]([O-])c2ccccc2n1O | -4.0 | 24.9* | -0.4 | -6.6 | 5.3 | -1.2
CN(CC(=O)Nc1ccccc1Cl)C(=O)COC(=O)/C=C/c1cccs1 | 1.8 | 2.3 | -0.7 | x | 0.0 | x
CCOc1ccc(OCCC(=O)OCC(=O)Nc2cccc(S(=O)(=O)N3CCCCC3)c2)cc1 | -2.6 | -2.2 | 3.9 | x | 4.0 | x
O=C(CCCOc1ccc(Cl)cc1Cl)n1nnc2ccccc21 | 2.4 | -1.2 | 4.5 | -1.9 | 0.7 | x
COc1ccc(NC(=S)N2CCN(C(=O)C3CCCO3)CC2)cc1 (stereo not drawn) | 2.5 | -5.0 | 1.8 | -12.3 | -2.1 | x
CCc1nc2ccc(C(=O)NC3CCN(Cc4ccccc4)CC3)cn2c1N(C)Cc1ccc(N(C)C)cc1 | -1.6 | -7.3 | -5.2 | x | x | x
Cc1oc(-c2ccccc2)cc1C(=O)NC(Cc1c[nH]c2ccccc12)C(=O)O (stereo not drawn) | 5.2 | 30.2* | 9.0 | 0.4 | -46.8 | 4.0
CC(C)C(NC(=O)C1CCCCC1)C(=O)NCCc1ccccc1 (stereo not drawn) | 20.7* | 24.9* | 5.6 | -24.3 | -20.2 | -1.1
Cn1nnnc1Sc1ncnc2scc(-c3ccc[nH]3)c12 | -2.6 | 30.9* | -1.9 | x | 14.8 | 2.0
CCCCOc1ccc(N2C(=O)CC(NCCc3ccc(S(N)(=O)=O)cc3)C2=O)cc1 (stereo not drawn) | 4.0 | 40.2* | -0.6 | -40.6 | 7.2 | 5.9
Cc1ccc(C)c(N(CC(=O)N/N=C/c2ccc(-c3ccc([N+](=O)[O-])cc3)o2)S(=O)(=O)c2ccccc2)c1 | -0.7 | 2.8 | -8.2 | 3.9 | -5.2 | x
CC12CCC(C(=O)N(CSC(=S)N/N=C\c3ccccc3O)C1=O)C2(C)C (stereo not drawn) | -17.1 | 24.8* | -3.7 | -0.1 | -31.0 | 2.9
COc1ccccc1CCn1cnc(-c2cccc(Cl)c2)c1CC(C)C | -0.2 | 6.4 | -3.5 | x | x | x
NC(=S)N/N=C/c1c[nH]c2ccccc12 | 0.8 | 5.5 | 2.9 | 21.9 | 21.8 | x
COc1cc(CNc2ccc3[nH]c(=O)[nH]c3c2)cc(Br)c1OCC(=O)NC(C)(C)C | 0.3 | 25.4* | 2.2 | -14.8 | 39.0 | 11.8
CCCC1=NN2C(=N)/C(=C\c3ccc(SCc4ccco4)o3)C(=O)N=C2S1 | x | x | x | 17.4 | 25.8 | x
CC(=O)Oc1ccccc1C(=O)C=Cc1cccc([N+](=O)[O-])c1 | 6.7 | 17.4 | 6.5 | x | 43.4 | x
CCc1sc(C(C2C(=O)CC(C)(C)CC2=O)C2C(=O)CC(C)(C)CC2=O)cc1[N+](=O)[O-] | -2.0 | 47.6* | 2.7 | -9.2 | 17.4 | 49.9*
NC(=O)/C=C/C(=O)Nc1ccc(Cl)cc1 | -0.7 | 87.1* | -2.6 | -8.5 | -0.8 | 31.5*
COc1ccc(-c2ccc(S(=O)(=O)n3nc(OC(=O)c4cccs4)cc3N)cc2)cc1 | -0.2 | -5.6 | -5.4 | 15.4 | -6.5 | x
Cc1ccccc1NC(=O)N(C)[C@H]1C[C@H]2c3[nH]c4c(-c5ccccc5)cccc4c3CCN2C(=O)[C@H]1[C@H](C)O | 3.1 | -2.7 | 2.0 | x | x | x
